TrxR1 inh: rat TrxR1 inhibition; O89049; recombinant rTrxR1, NADPH fluorescence consumption, selenite substrate; Potency, µM (doses to about 114 µM), usual class: inhibitors; 1% of 390,000 active; further: nearly all actives have a fitted effect of over 65% in size
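Rat TrxR1 (90 nM in the dispensed reagent) was pre-reduced with 400 uM NADPH for 5 min at room temperature, then incubated with compound for 15 min. After 400 uM selenite was added, NADPH fluorescence (Ex 340/Em 450 nm) was followed for 8 min.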
KAT2A inh: GCN5L2 (KAT2A) acetyltransferase inhibition; Potency, µM (series often up to 58.9 µM), usual class: inhibitors; Q92830; GCN5L2 HAT assay, ThioGlo1 CoA-SH fluorescence; 0.21% of 390,000 active
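GCN5L2 (20 nM) in 50mM HEPES pH 7.5, 0.1mM EDTA, 0.01% Tween-20 preincubated 15 min with compounds at room temperature. Reaction started with H3(1-25) 75uM, acetyl-CoA 70uM, ThioGlo1 50uM; CoA-thiol fluorescence (Ex340/Em540) read at 0 and 20 min.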
GLS inh: inhibitors of human glutaminase (GLS) | GLS enzymatic activity, qHTS titration | Potency, µM (top dose mostly 45.5 µM), usual class: inhibitors | 0.21% of 410,000 active | AID 624170
Target sequence (O94925 whole entry, looked up): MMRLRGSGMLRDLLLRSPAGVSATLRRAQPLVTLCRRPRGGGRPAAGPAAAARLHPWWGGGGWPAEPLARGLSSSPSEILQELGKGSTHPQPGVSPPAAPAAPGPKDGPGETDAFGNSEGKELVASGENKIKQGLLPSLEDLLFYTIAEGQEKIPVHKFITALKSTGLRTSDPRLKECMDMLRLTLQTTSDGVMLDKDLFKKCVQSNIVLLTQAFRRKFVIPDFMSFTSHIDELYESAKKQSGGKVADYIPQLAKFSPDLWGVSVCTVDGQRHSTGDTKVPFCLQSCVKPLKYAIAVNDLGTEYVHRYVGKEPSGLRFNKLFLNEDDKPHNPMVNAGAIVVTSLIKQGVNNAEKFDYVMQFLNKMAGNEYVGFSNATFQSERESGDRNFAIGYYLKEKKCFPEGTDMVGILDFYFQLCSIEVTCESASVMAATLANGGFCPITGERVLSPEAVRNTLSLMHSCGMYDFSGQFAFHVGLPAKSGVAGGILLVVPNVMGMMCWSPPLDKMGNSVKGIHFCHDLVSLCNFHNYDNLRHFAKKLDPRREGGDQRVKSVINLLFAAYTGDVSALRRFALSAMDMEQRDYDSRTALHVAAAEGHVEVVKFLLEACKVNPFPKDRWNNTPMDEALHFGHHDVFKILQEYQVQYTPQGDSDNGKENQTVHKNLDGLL
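Assay buffer: 45 mM KH2PO4 pH 8.2, 0.02% Tween-20. hKGA acts on L-glutamine (1 mM solution added); product glutamate is reported by an oxidase/peroxidase Amplex Red coupling, with fluorescence taken at baseline and 30 min.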
TrxR1 substrate: is turned over as a substrate by rat TrxR1; purified TrxR1 substrate turnover, NADPH consumption readout; Potency, µM (top dose mostly 114 µM); 0.01% of 390,000 active; AID 588456; further: nearly all actives have a fitted effect of over 50% in size
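Rat TrxR1, dispensed at 90 nM, was prereduced with 400 uM NADPH (final) for 5 min at ~22 deg C, then incubated with compound 15 min before 400 uM selenite. A first-read NADPH fluorescence drop versus no-compound background flagged substrates.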
Sfp inh: inhibitors of Bacillus subtilis Sfp phosphopantetheinyl transferase; Q9F4F7; Biochemical Sfp PPTase activity, qHTS; Potency, µM, actives largely listed as inhibitors; 3.5% of 310,000 active; AID 1490;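 further: the enzyme is Sfp with the accession as filed and its product quenches rhodamine fluorescence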
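Reaction rates are the 30-min fluorescence difference (ex 525, em 598 nm) in wells containing 15 nM Sfp, 5 uM rhodamine-CoA and 12.5 uM BHQ-2-YbbR at pH 7.6 with 10 mM MgCl2.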
VDR inhibitor: vitamin D3 receptor (human) inhibition; AID 504847; 0.93% of 400,000 active; Potency, µM, actives largely listed as inhibitors; P11473; VDR-SRC2-3 peptide fluorescence polarization, 2 h
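Measured by FP: displacement of SRC2-3 coactivator peptide from VDR by library compounds, following a two-hour ambient incubation.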
A number is an active result; i = inactive; ? = inconclusive; nt = not tested or not shown; [ ] = dose if it differs, or a comment. Only some compounds are listed: those with a hit (about 3.8% of all), similar ones and a draw of the others. The call rests on the fitted dose curve; in most records, active means well fitted curve in the direction sought with a large enough effect; inconclusive means small, poorly fitted or top-dose-only effect, or another doubt; inactive means no such curve, though single readings can be large; an effect the other way counts as inactive or inconclusive.

SMILES	TrxR1 inh	KAT2A inh	GLS inh	TrxR1 substrate	Sfp inh	VDR inhibitor
Cc1ccc(CN2CCSc3ccc(C(=O)NCc4ccccn4)cc32)cc1	i	i	i	i	50µM	i
O=C(O)c1ccccc1SC1CC(=O)N(C2CCCCC2)C1=O (stereo not drawn)	79.4µM	i	i	i	i	i
COc1ccccc1CNC(=O)COc1cccnc1[N+](=O)[O-]	i	i	i	i	i	i
CC(=O)NNC(=O)c1sc(=S)n2c1[nH]c(=O)c1sccc12	i	i	i	i	18µM	i
CC(C)(C)C(=O)NCC12C=CC(O1)C1C(=O)N(c3ccccc3)C(=O)C12 (stereo not drawn)	18µM	i	i	i	i	?
COCCn1c(=O)[nH]c2cc(C(=O)NCc3ccccc3Cl)ccc2c1=O	i	i	i	i	nt	i
O=C(Nc1nc2ccccc2[nH]1)c1ccc(S(=O)(=O)N2CCOCC2)cc1	i	i	i	i	i	i
CC1(C)OC2C(CO)OC(n3cnc4c(=S)nc[nH]c43)C2O1 (stereo not drawn)	i	i	i	i	16µM	i
COc1ccc(CNCC(O)(c2ccc(Cl)cc2)c2ccc(Cl)cc2)cc1OC	i	i	i	i	44.7µM	i
CC(C)c1ccc(OCC(O)CNC(C)c2ccccc2)cc1 (stereo not drawn)	i	i	i	i	i	i
O=C(Nc1nc(-c2ccco2)c(-c2ccco2)s1)C1CC(=O)N(c2ccc3c(c2)OCCO3)C1 (stereo not drawn)	?	?	i	i	10µM	?
COc1cc(NC(=O)CN2CCCN(S(=O)(=O)c3ccc(F)cc3)CC2)cc(OC)c1	i	i	i	i	nt	?
COc1ccc2c(c1)Cc1sc(NC(=O)c3ccccc3)nc1-2	i	i	i	i	50µM	i
CCN1CCN(Cc2c(C(=O)N/N=C(\C)c3ccc(Cl)cc3)nnn2-c2nonc2N)CC1	i	i	i	i	i	i
N#CC(Sc1ccccn1)c1ccc(Cl)cc1 (stereo not drawn)	i	i	i	i	28µM	?
Cc1cc(=O)[nH]c(-n2ncc(C#N)c2N)n1	i	i	i	i	56µM	i
Cc1ccc2cc(CN(C(=O)c3ccco3)c3ccccc3)c(=O)[nH]c2c1	?	i	i	i	28.2µM	i
OCCNc1ncnc2c1c(-c1ccccc1)c(-c1ccccc1)n2Cc1ccco1	?	i	i	i	i	i
c1ccc(Cn2ccc(-c3cnc(-c4ccccc4)s3)n2)cc1	i	i	i	i	i	i
CNc1oc(-c2cccs2)nc1S(=O)(=O)c1ccccc1	i	i	i	i	i	?
C/C=C/C=C\C(=O)Nc1cccc(C2=NOC3(C2)C[C@H](C(N)=O)N(C(=O)/C=C/C)C3)c1 (stereo partly drawn)	14.1µM	i	i	i	22.4µM	?
CCOc1ccc(NS(=O)(=O)c2cc(C(=O)N3CC(C)OC(C)C3)ccc2C)cc1 (stereo not drawn)	i	i	i	i	nt	i
CC1CCCN(C(=O)c2sc3cc([N+](=O)[O-])ccc3c2Cl)C1 (stereo not drawn)	i	i	i	i	i	i
O=C(O)[C@@H]1C[C@@H](C(=O)O)N1	i	i	nt	i	?	i
CC(C)(C)c1ccc(C(=O)NCc2cccnc2)cc1	i	i	i	i	i	i
SMILES	TrxR1 inh	KAT2A inh	GLS inh	TrxR1 substrate	Sfp inh	VDR inhibitor
CC(=O)Nc1ccc(N2CCCC2)cc1	i	i	i	i	39.8µM	i
c1ccc(CNc2ncnc3ccc(-c4ccoc4)cc23)cc1	nt	?	nt	nt	i	25µM
CCOC(=O)c1c(NC(=O)C2CCCO2)sc(C(N)=O)c1C (stereo not drawn)	i	i	i	i	i	i
CS(=O)(=O)N(CC(=O)NC1CCCCC1)Cc1ccc(F)cc1	i	i	i	i	i	i
COCCN(C(=O)CCC(=O)Nc1cc(C)on1)C(C(=O)NC1CCCC1)c1ccccc1C (stereo not drawn)	i	i	i	i	i	i
CCN(CCCNC(=O)COc1cc(=O)n(C)c2ccccc12)c1cccc(C)c1	i	i	i	i	i	i
CCOc1cccc(C(=O)Nc2ccncc2)c1	i	i	i	i	i	i
COC(=O)c1ccc(CSc2ccc3nnc(-c4ccccn4)n3n2)o1	?	i	i	i	39.8µM	i
CCCCCc1cc(=O)oc2c(C(CCN3CCCC(C)C3)c3ccc(OC)cc3)c(OC)cc(OC)c12 (stereo not drawn)	i	i	i	i	25.1µM	i
O=C(O)c1cccc(N2C(=O)c3cccc4cccc(c34)C2=O)c1	i	i	i	i	i	i
CCC(CC)c1nnc(NC(=O)C2CC(=O)N(CCc3ccc(F)cc3)C2)s1 (stereo not drawn)	i	i	i	i	11µM	79µM
O=C(Nc1ccc2c(c1)OCO2)c1n[nH]c(=O)c2ccccc12	i	i	i	i	i	i
O=C(COC(=O)c1nc(Cl)ccc1Cl)Nc1ccc2c(c1)OCO2	i	i	i	i	i	i
Cc1ccc(/C(O)=C2/C(=O)C(=O)N(CCN3CCOCC3)C2c2ccccn2)cc1 (stereo not drawn)	?	i	i	i	56µM	i
Cc1ccc(NC(=O)CSc2nc(-c3ccc(F)cc3)nc3c2Cc2c(CO)cnc(C)c2O3)cc1C	i	i	i	i	nt	i
COc1cccc(-c2cc3c(-n4cccc4)ncnc3o2)c1	i	i	i	i	22µM	i
O=C(/C=C/c1ccccc1O)c1ccccc1	i[2.29 µM]	nt	i	i[2.29 µM]	nt	28.2µM
Cc1ccc(/C=C/c2nc3ccccc3[nH]2)o1	22µM	i	i	i	5µM	i
COc1ccc2nc(SCC(N)=O)[nH]c2c1	i	i	i	i	i	i
CS(=O)(=O)N(Cc1ccccc1)c1ccc(C(=O)NCCSCc2ccco2)cc1	?	i	i	i	28µM	i
Cc1[nH]n(C(N)=S)c(=O)c1C(c1ccccc1)C(C#N)C#N (stereo not drawn)	?	i	i	i	i	?
O=C(COC(=O)c1ccncc1)Nc1cccc(Cl)c1	i	i	i	i	i	i
O=C(N/N=C/c1ccoc1)c1cc(O)cc(O)c1	i	?	13µM	i	i	i
CCN(c1ccccc1)S(=O)(=O)c1ccc(Cl)c(NC(=O)CN2CCCCCC2)c1	i	i	i	i	56µM	i
Cn1c(C(=O)Nc2ccccc2)cc2sccc21	i	?	i	i	i	i
SMILES	TrxR1 inh	KAT2A inh	GLS inh	TrxR1 substrate	Sfp inh	VDR inhibitor
Cc1ccc(-n2nc3cc(C)c(N)cc3n2)cc1	i	i	i	i	i	?
COc1ccc(Cl)cc1NC(=O)c1cc2ccccn2n1	i	i	i	i	nt	i
COc1ccc(/C=C/C=C2\N=C(SC)SC2=O)cc1	i	i	i	i	44.7µM	i
CN(Cc1ccco1)c1ncncc1-c1ccccc1Cl	nt	i	nt	nt	79µM	28µM
CCCC/C=C1/CCC(CN(C)C)C1=O (stereo not drawn)	0.63µM	nt	i	i[11.4 µM]	nt	?
Cn1c(N)c(C(=O)COC(=O)CC(NC(N)=O)c2ccc(Cl)cc2)c(=O)n(C)c1=O (stereo not drawn)	i	i	i	i	nt	i
COc1cc(OC)c(OC)cc1/C=N/n1c(-c2n[nH]c3c2CCC3)n[nH]c1=S	i	i	i	i	22µM	i

Source: PubChem (National Center for Advancing Translational Sciences (NCATS))
